Most compounds without a hit are left out; they make up all but 6.3% or so of the library.
Fluor 339 460: intrinsic fluorescence of library compounds, ex339/em460 – biochemical, MLSMR library, data from DPM-DC assay, artefact control, profiling panel; compound autofluorescence, ex339/em460 nm, NADH buffer; active compounds read high; 1 = no-compound wells, NADH background; fluorescence fold increase at 10 µM; 65,000 tested, 5.5% active; AID 709;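 active means at 10 µM, mean starting fluorescence two-fold or more over control wells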;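 further: signal is the first read of a kinetic run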
MK inhibit: blocks S. pneumoniae mevalonate kinase; purified MK, PK/LDH-coupled NADH absorbance 340 nm; inhibition, % at 10 µM; 65,000 tested, 0.48% active;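 active means ranked among the strongest by inhibition in the single 10 µM screen, a fixed top-ranked set picked for dose follow-up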
A340 absorber: absorbance at 340 nm; compound absorbance at 340 nm, fold over control; fold change at 10 µM; AID 708; 65,000 tested, under 10 active;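 active means at 10 µM dose, initial 340 nm absorbance at least 2 fold that of control wells; inactive means change under 2 fold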;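 further: initial absorbance extrapolated from kinetic A340 decline of NADH oxidation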
Spn PMK inh: inhibitors of Streptococcus pneumoniae phosphomevalonate kinase; AID 539; inhibition, % at 10 µM; 65,000 tested, 0.49% active; purified PMK, PK/LDH-coupled NADH absorbance 340 nm;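 active means top-ranked compounds by inhibition in the single 10 µM screen, taking a fixed number of the strongest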;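 further: 0% = full reaction with DMSO carrier and 100% = background rate without enzyme reaction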
DPM-DC inhibit: blocks S. pneumoniae diphosphomevalonate decarboxylase | purified DPM-DC, PK/LDH coupled NADH fluorescence | AID 556 | 65,000 tested, 0.49% active | calls only at 10 µM;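 active means the 320 compounds with the highest percent inhibition in the single-dose primary screen, excluding strongly autofluorescent ones, cut at about 32% in these data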;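 further: kinetic rate of NADH fluorescence loss reporting ADP formed by the decarboxylase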
NADH enzymes: inhibitors of enzymes used to reach an NAD/NADH endpoint; coupled PK/LDH NADH assays, four targets; IC50, µM (doses to about 10 µM), inactives show at the highest dose inhibition; 65,000 tested, 0.02% active; AID 774;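 active means single-dose screening hits from any of four coupled enzyme assays that gave an IC50 when retested across doses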;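 further: the DPM-DC format reads NADH fluorescence rather than 340 nm absorbance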
The depositor's hits bear a star; i = inactive; . = no result shown; + = active, no number; [ ] = dose if it differs, or a comment.

SMILES	Fluor 339 460	MK inhibit	A340 absorber	Spn PMK inh	DPM-DC inhibit	NADH enzymes
CCCCN(C)C(=O)CCCCn1c(=O)[nH]c2cc(OCC)c(OCC)cc2c1=O	2.19*	4.0	1.04	9.0	i	4.0%
O=C(Nc1ccc(-c2nc3ccccc3o2)c(O)c1)c1cc(-n2cnnc2)ccc1Cl	3.86*	12.0	1.09	6.0	.	9.0%
CC(=O)N1CCC(N(CCCOC(C)C)C(=O)Nc2ccc(Cl)cc2)CC1	1.08	3.0	1.05	9.0	i	4.0%
CCOc1ccc(C2Oc3nc(SC)nnc3-c3ccccc3N2C(C)=O)cc1OC (stereo not drawn)	1.06	9.0	1.1	12.0	i	7.0%
Cc1cc(N2CCN(C)CC2)nc2ccc(NC(=O)c3ccc(Br)o3)cc12	1.1	5.0	1.22	0.0	i	2.0%
O=C(NCCCN1CCOCC1)c1cc2c(=O)[nH]c3ccccc3c2s1	4.73*	9.0	1.11	4.0	.	7.0%
O=C(NCCCNC(=O)c1ccccn1)c1ccccn1	1.06	0.0	0.99	25.0*	i	4.0%
Cc1cc(N)c(-n2cc3c(=O)n(C)c(=O)n(C)c3c2)cc1C	2.68*	7.0	1.02	15.0	i	10.0%
O=S(=O)(c1ccc(S(=O)(=O)N2CCCC2)cc1)N1CCCCCC1	1	0.0	1.02	11.0	i	6.0%
C=CCc1c(C)nc(SCC(=C)C)[nH]c1=O	1.1	12.0	1.01	0.0	i	7.0%
CCCc1cc(=O)oc2cc(OCC(=O)OC)cc(OCC(=O)OC)c12	2.1*	3.0	1.02	2.0	.	3.0%
O=C(O)c1ccc(CNc2ccccc2C(=O)O)cc1	2.6*	1.0	1.07	4.0	i	9.0%
COc1ccc(C(=O)NCc2cn3ccsc3n2)cc1OC	1.05	8.0	1.02	0.0	i	8.0%
CC1CN(c2cc3nccnc3cc2F)CC(C)O1 (stereo not drawn)	1.16	10.0	1.07	6.0	i	5.0%
CN1CCc2c(sc3nc(SCC(=O)N4CCOCC4)nc(N)c23)C1	2.22*	5.0	1.17	0.0	.	3.0%
c1ccc2[nH]c(SCc3ccc(-c4nnco4)cc3)nc2c1	1.06	2.0	1.02	14.0	i	5.0%
Cc1c(NC(=O)CN2c3cccc4cccc(c34)S2(=O)=O)c(=O)n(-c2ccccc2)n1C	2.52*	5.0	1.01	9.0	+[may fluoresce]	2.0%
O=C(C1CCCN(S(=O)(=O)c2cccc3cccnc23)C1)N1CCc2ccccc21 (stereo not drawn)	1.18	4.0	1.07	11.0	i	5.0%
CC(C)C(=O)Nc1cc2c(cc1C(=O)c1ccccc1)OCCO2	1.14	8.0	0.99	3.0	i	4.0%
O=C1CC(c2ccccc2)CC(O)=C1C=NCC1CCCO1 (stereo not drawn)	1.11	25.0	1	38.0*	i	21.0%
O=C(CSc1nnc(-c2cccs2)n1-c1ccccc1)N1CCc2ccccc21	1.13	7.0	1.04	5.0	i	5.0%
CN1CCN(CCCNC(=O)Cn2ncc3c4ccccc4n(C)c3c2=O)CC1	1.26	7.0	1.01	3.0	i	3.0%
CCC(=O)Nc1c(C#N)c2nc3ccccc3nc2n1-c1ccc(C)cc1	3.72*	12.0	1.07	8.0	.	10.0%
CCN(CC)c1ccc(C2C(C(=O)OCCOC)=C(C)NC3=C2C(=O)CCC3)cc1 (stereo not drawn)	1.37	13.0	1.1	3.0	i	7.0%
COC(=O)c1c(C#N)c(N)nc2c1CCC2	2.97*	11.0	1	3.0	.	3.0%
SMILES	Fluor 339 460	MK inhibit	A340 absorber	Spn PMK inh	DPM-DC inhibit	NADH enzymes
c1ccc2[nH]c(-c3ccnc4ccccc34)nc2c1	2.06*	8.0	1.11	13.0	.	11.0%
Cc1c(C)c2ccc(OCc3ccc(C(=O)O)o3)c(C)c2oc1=O	3.89*	1.0	1.02	7.0	.	4.0%
COCCn1c(N)c(C(=O)Nc2sc3c(c2C(=O)OC)CCCC3)c2nc3ccccc3nc21	1.12	0.0	1.05	10.0	i	2.0%
CCn1nnnc1SCC(=O)c1cc(OC)ccc1OC	0.8	4.0	1.06	12.0	i	9.0%
Cc1ccc(C2C3CN(C(C)C)CC=C3C(C#N)=C(N)C2(C#N)C#N)cc1 (stereo not drawn)	2.28*	5.0	0.99	0.0	+[fluoresces]	2.0%
CCOCc1nc(N)[nH]c(=O)c1Cc1ccc(OC(C)C)cc1	1.1	0.0	1.03	0.0	i	0.0%
CCOC(=O)c1oc2cc(OCC(N)=O)ccc2c(=O)c1-c1ccc(OC)c(OC)c1	1.02	7.0	1.02	8.0	i	3.0%
COC(=O)c1ccc(OC(=O)c2ccc(OCc3c(C)noc3C)c(OC)c2)cc1	0.99	0.0	1.01	23.0	i	8.0%
Cc1oc2c(CN3CCCC3)c(O)ccc2c(=O)c1-c1ccc(Br)cc1	3.78*	7.0	1.13	12.0	.	10.0%
Cc1ccc(N(C(=O)Cn2nnc3ccccc32)C(C(=O)NC2CCCCC2)c2cn(C)nc2C)cc1 (stereo not drawn)	1.12	6.0	0.99	11.0	i	6.0%
CCOC(=O)C1=C(C)NC(=O)NC1/C(C)=C/c1ccccc1 (stereo not drawn)	1.13	0.0	1.04	38.0*	i	14.0%
CCCn1cnc2c(c1=O)c1nc3ccccc3nc1n2CCc1ccccc1	3.99*	9.0	1.03	2.0	.	6.0%
CCOc1cc(C2C(C(=O)N3CCCCC3)=C(C)NC3=C2C(=O)CCC3)cc(Br)c1O (stereo not drawn)	2.52*	13.0	1.17	9.0	i	16.0%
COc1ccc(C2CC(c3cccc(OC)c3OC)n3nnnc3N2)cc1 (stereo not drawn)	1.11	3.0	1.05	2.0	i	2.0%
COc1ccc(S(=O)(=O)N(CCN2CCOCC2)Cc2cc(OC)ccc2OC)cc1	1.74	7.0	0.99	13.0	i	8.0%
O=C(Nc1ccc(-c2nc3cccnc3s2)cc1)c1ccc(Br)o1	2.16*	3.0	1.13	9.0	.	6.0%
Cc1c(NC(=O)CN2C(=O)c3ccccc3S2(=O)=O)c(=O)n(-c2ccccc2)n1C	1.12	9.0	1.02	6.0	i	5.0%
CCCC(=O)Nc1cccc(-c2nc3ccccc3o2)c1	1.08	5.0	1.07	2.0	i	2.0%
CCC1c2ccc(C)n2CCN1C(=O)Nc1ccccc1C(=O)OC (stereo not drawn)	2.53*	6.0	1.03	16.0	i	11.0%
Cn1cc(Cl)nc1C(O)c1ccccc1 (stereo not drawn)	1.12	0.0	1	12.0	i	4.0%
COc1cc2c(cc1OC)-c1cc(OCc3cccnc3)nc(=O)n1CC2	2.92*	6.0	1.1	10.0	.	4.0%
O=C(NCc1ccco1)C1(S(=O)(=O)c2ccc(Cl)cc2)CC1	1.05	2.0	1	7.0	i	2.0%
O=C(NCC1CCCO1)C1CCC(CNS(=O)(=O)c2ccccc2)CC1 (stereo not drawn)	0.98	4.0	0.96	17.0	i	4.0%
Cc1ccc(S(=O)(=O)N2CCOCC2)cc1C(=O)NCc1ccco1	1	3.0	0.99	12.0	i	6.0%
O=C(Nc1cccc(-c2cn3cccnc3n2)c1)c1ccc(Br)o1	5.25*	2.0	1.07	13.0	.	8.0%

From PubChem BioAssay
